Measured values: PubChem BioAssay AID588497 (NMMLSC, 2011)
About 780 (0.22%) of roughly 360,000 compounds were called active. About 4% were inconclusive and are not listed. No stated cut-off is given here; in the data, active means inhibition above about 35% (passing the limit was not always enough); inconclusive means no clear call, values can overlap the other calls. Only a selection was taken, and actives are over-represented in it overall.

system: Botulinum neurotoxin type F light chain protease (Clostridium botulinum); test: BoNT/F light chain protease inhibitors, primary screen, biochemical, flow cytometry, MLPCN library (AID 588497); details: Multiplex microsphere protease cleavage assay, at 10 µM, hits give high values; further: plate controls were buffer without enzyme for full effect and enzyme alone for no effect

SMILES	inhibition
Nc1nc2c(Br)ccc(Br)c2cc1C(=O)NCCc1ccccc1	-1% (inactive)
CC(=O)N1Cc2cc(C(=O)NCc3cccc(F)c3)nc(-c3cccc(C4=CCCCC4)c3)c2[C@H]1CCO	-0.7% (inactive)
O=C(Nc1nnc(C2CC2)s1)c1ccccn1	-19.8% (inactive)
CCOc1ccc(CCN2C(=S)N([C@@H](CC(C)C)CN3CCC[C@@H]3CN3C(=S)NC[C@@H]3Cc3ccc(O)cc3)C[C@@H]2CC(C)C)cc1	-7.7% (inactive)
CCC(C)(C(=O)NC1CCCCC1)N(C)C(=O)c1ccc2c(c1)OCO2 (configuration not stated)	4% (inactive)
COc1cc(/C=C2\SC(=S)N(Nc3ncc(C(F)(F)F)cc3Cl)C2=O)cc(OC)c1OC	43.1% (active)
CC(C)C[C@H]1CNC(=O)C(=O)N1C[C@H]1CCCN1C[C@H](Cc1ccc(O)cc1)N1C[C@H](CC(C)C)N(CC2CCCCCC2)C(=O)C1=O	-9.5% (inactive)
COc1ccc(CC(N)c2csc(NC(=O)NC(c3ccccc3)c3ccccc3)n2)cc1 (configuration not stated)	-27.6% (inactive)
Cc1ccc(Cc2c(-c3ccc(Cl)cc3)nc3c4ccccc4ccn23)cc1	-5.5% (inactive)
CCCCCc1c(C)nc(N2CCN(Cc3ccc4c(c3)OCO4)CC2)[nH]c1=O	39.2% (active)
CN1CCN(CC#CCC2(O)c3ccccc3-c3ccccc32)CC1	-6.9% (inactive)
O=C(Nc1nnc([C@H]2C[C@H](O)[C@@H](CO)O2)s1)c1cccc(Cl)c1	2.2% (inactive)
CCN(CC)C(=O)CN(c1cccc(OC)c1)S(=O)(=O)c1ccc(C)cc1	-9.7% (inactive)
CCc1ccc(OC2(C)CCN(CCOc3ccc(C)cc3)C2)cc1 (configuration not stated)	-9.6% (inactive)
O=C(C[n+]1cc(Br)cc2ccccc21)c1ccc(F)cc1	41.8% (active)
Cc1cccnc1C(NC(=O)C1CCN(Cc2ccc(Cl)c(Cl)c2)CC1)c1ccc(Cl)cc1 (configuration not stated)	-0.6% (inactive)
CN(C(=O)c1ccccn1)c1nnc(-c2ccccn2)s1	40.4% (active)
CC(C)Cc1nnc(NC(=O)CN2C(=O)NC3(CCCCC3)C2=O)s1	7.7% (inactive)
Cc1ccc(Cc2c(-c3ccco3)nc3ccc(Cl)cn23)cc1	-6% (inactive)
FC(F)(F)Oc1ccccc1C(c1nnnn1C1CCCCC1)N1CCN(C/C=C/c2ccccc2)CC1 (configuration not stated)	-16.7% (inactive)
COc1ccccc1CNC(=O)C1Cc2ccccc2C(=O)O1 (configuration not stated)	40.9% (active)
CC(=O)Nc1cccc(-c2ccnc3c2CC(C)(C(=O)NCc2ccccc2)O3)c1 (configuration not stated)	-1.6% (inactive)
COc1ccc(CC(N)c2csc(NC(=O)Cc3ccccc3)n2)cc1 (configuration not stated)	-9.3% (inactive)

SMILES	inhibition
CC(C)Cc1ccc(-c2cc3nc(NCc4cccc(Cl)c4)ccn3n2)cc1	-1.6% (inactive)
Fc1cccc(Cc2c(-c3ccc(Cl)cc3)nc3ccc(Cl)cn23)c1	-6% (inactive)
O=C(O)c1cc(S(=O)(=O)NC2CCCc3ccccc32)ccc1O (configuration not stated)	49% (active)
COC(=O)[C@]12CCCCC=C1N(CCC1=CCCCC1)C(=O)[C@H](CC(=O)NCC1CCCCC1)C2	5.5% (inactive)
OC(c1ccccc1)c1nc(/C=C/c2ccc(C(F)(F)F)cc2)cs1 (configuration not stated)	-10.4% (inactive)
CC(C)C[C@@H](COCc1ccc(Cl)cc1)N1CCN(C(=O)c2ccc(Cl)cc2Cl)CCC1=O	-2.4% (inactive)
Cc1cc(-n2nc(C)cc2C)n2ncc(-c3ccccc3)c2n1	5.4% (inactive)
CC1(Oc2ccccc2-c2ccno2)CCN(Cc2ccc(-c3ccccc3)o2)C1 (configuration not stated)	-11.5% (inactive)
O=C(Cc1ccccc1[N+](=O)[O-])N1CCN(Cc2ccc3c(c2)OCO3)CC1	-12.3% (inactive)
CCn1cc(C(=O)NCC2COc3ccccc3O2)c2cc(OC)c(OC)cc2c1=O (configuration not stated)	-4.2% (inactive)
Clc1cccc(Cc2c(-c3cccc(Cl)c3)nc3ccc(Cl)cn23)c1	-3.7% (inactive)
CCCc1nc2c3ccccc3ccn2c1Cc1ccccc1C(F)(F)F	1% (inactive)
C[C@H]([C@@H](O)[C@@H](O)[C@@H](C)C(C)(C)C)[C@H]1CC[C@H]2C3CC[C@H]4C[C@H](OS(=O)(=O)O)[C@@H](OS(=O)(=O)O)C[C@]4(C)[C@H]3CC[C@]12C (some centres not stated)	7.2% (inactive)
COc1cc(/C=C/C(=O)N2c3ccccc3Sc3ccc(C(F)(F)F)cc32)cc(OC)c1OC	-24.7% (inactive)
COc1ccc(Br)c(Cn2c(C)c(C(=O)NCc3cccs3)sc2=O)c1	3.6% (inactive)
CC1(C(=O)NCc2cccc3ccccc23)CCN1Cc1ccc(-c2ccccc2)o1 (configuration not stated)	-9.6% (inactive)
Cc1cc2nc(-c3ccc(Cl)cc3)c(Cc3cccc(F)c3)n2c(C)c1Br	-1.2% (inactive)
COc1nc(NC2CCCCC2)nc(N2CCCCCC2)n1	8.2% (inactive)
Cc1ccc(C(=O)COc2cccc(NC(=O)c3ccco3)c2)cc1	44.6% (active)
Cc1cc(Cl)ccc1-c1nc(NCCN(C)C)nc2ccsc12	-4.9% (inactive)
CCc1c(C)nc(N2CCN(Cc3ccccc3)CC2)[nH]c1=O	6.6% (inactive)
Cc1c(NC(=O)c2coc(=O)c(Br)c2)c(=O)n(-c2ccccc2)n1C	0.1% (inactive)
O=S(=O)(NC1CCCCC1N1CCCCC1)c1ccc(Cl)cc1 (configuration not stated)	24.7% (inactive)

SMILES	inhibition
NC(c1csc(NC(=O)Nc2ccccc2Oc2ccccc2)n1)c1ccccc1Cl (configuration not stated)	-12.1% (inactive)
CC12CCC(=O)C=C1CCC1C2C(O)CC2(C)C1CCC2(O)C(O)CO (configuration not stated)	-2.7% (inactive)
CCCCOCCCNC(=O)C[C@@H]1C[C@@]2(C(=O)OC)CCCCC=C2N(CCC2=CCCCC2)C1=O	7.8% (inactive)
CN(Cc1cn(Cc2ccc(C(F)(F)F)cc2)nn1)C1CN(Cc2cn(Cc3ccc(C(F)(F)F)cc3)nn2)S(=O)(=O)C1 (configuration not stated)	-10.7% (inactive)
Cc1nc2c(OCc3cccc(Cl)c3)cccn2c1N(C)CC1CC1	-6.3% (inactive)
CN(Cc1ccccc1F)c1cc2c(c3c1ccn3C)C1CCC2O1 (configuration not stated)	3.2% (inactive)
CN(C(=O)CN1CCN(c2cc(-c3ccc(OCc4ccccc4)cc3)ncn2)CC1)c1ccccc1	-2.5% (inactive)
O=S1(=O)N=C(N(CCO)/N=C/c2ccccc2F)c2ccccc21	74.7% (active)
CCCCC[C@H](C)N1C[C@@H](COCc2ccccc2)Oc2cc(N3CC[C@@H](N(C)C)C3)ccc2S1(=O)=O	-14% (inactive)
Cc1cc(C)c(S(=O)(=O)NN=C2c3ccccc3[C@H]3Cc4csc[n+]4[C@@H]23)c(C)c1	-7.5% (inactive)
NC(Cc1ccccc1)c1csc(Nc2cc(Oc3ccccc3)ncn2)n1 (configuration not stated)	-21.7% (inactive)
CC(C)N(CC#CCC1(O)c2ccccc2-c2ccccc21)C(C)C	37.1% (active)
OC(c1ccc(Cl)c(F)c1)c1ncc(-c2ccccc2Cl)[nH]1 (configuration not stated)	-8.1% (inactive)
CCCCn1nnnc1C(c1cccc(OC)c1OC)N1CCN(C/C=C/c2ccccc2)CC1 (configuration not stated)	-4.8% (inactive)
O=C(NCCN1CCOCC1)c1ccccc1N1C(=O)[C@@H]2Cc3c([nH]c4ccccc34)C(c3cccc(Cl)c3)N2C1=O (some centres not stated)	-6.1% (inactive)
CN1CCN(c2ccc(NC(=O)c3cc(Cl)c4c(c3)OCCO4)cc2)CC1	-0.9% (inactive)
CCc1nc2c(OCCC3CCCCC3)cccn2c1N(C)C(=O)c1ccco1	1.8% (inactive)
Cc1nc2c(OCC(=O)C(C)(C)C)cccn2c1N(C)Cc1cccs1	4.6% (inactive)
CC1(C(=O)NCc2ccc(F)c(F)c2)Cc2c(-c3ccc4c(c3)OCO4)ccnc2O1 (configuration not stated)	-7.8% (inactive)
COc1cc2cc(CN(CCN3CCCC3)C(=O)Nc3ccccc3Cl)c(=O)[nH]c2cc1OC	56.9% (active)
CCCCc1c(-c2ccc(Br)cc2)ncn1CCc1ccccc1OC	-3.2% (inactive)
